Screening results as filed in PubChem.
Shown are actives, neighbours in structure and some others; about 2.5% of the full set was active somewhere.
STAT3 binder – STAT3 (human) binding; P40763; Small molecule microarray, His-STAT3 binding, anti-His fluorescence; calls only; actives 0.2% (n = 17,000); AID 624138;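 active = compounds whose four printed spots each show fluorescence over background unusually high for their array block, chance value under 7%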
Myc binder – binds human c-Myc on microarray. actives 1.5% (n = 17,000). calls only. small molecule microarray, His-c-Myc binding, anti-His fluorescence. P01106;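 active = spot fluorescence over background with P-value below 7% in all four replicate spots, showing protein binding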;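 note: score is binary with 100 for all four spots passing and 0 otherwise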
Target sequence (P01106 whole entry, looked up): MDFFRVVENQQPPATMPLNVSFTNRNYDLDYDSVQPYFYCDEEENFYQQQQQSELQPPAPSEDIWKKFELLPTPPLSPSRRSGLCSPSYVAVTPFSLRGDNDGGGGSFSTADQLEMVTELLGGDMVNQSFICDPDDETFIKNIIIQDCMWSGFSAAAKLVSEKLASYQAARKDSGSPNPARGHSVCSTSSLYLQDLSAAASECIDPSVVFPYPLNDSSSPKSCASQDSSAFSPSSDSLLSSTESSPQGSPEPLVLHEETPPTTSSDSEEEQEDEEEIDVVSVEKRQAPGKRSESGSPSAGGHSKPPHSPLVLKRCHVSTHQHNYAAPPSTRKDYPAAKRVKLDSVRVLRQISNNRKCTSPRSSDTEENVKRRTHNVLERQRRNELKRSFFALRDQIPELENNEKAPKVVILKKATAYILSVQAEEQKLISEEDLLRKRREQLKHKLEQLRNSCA
mut p53 SMM – mutant p53 (human) binding | small molecule microarray binding, anti-GST fluorescence | calls only | actives 0.4% (n = 17,000);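 active = compounds whose four printed spots each glow above background more than chance allows, each with a p-value under 7%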
NFkB binder – NF-kappa-B p105 (human) binding. actives 1.3% (n = 17,000). calls only. Small molecule microarray, anti-His fluorescence binding;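 active = spot fluorescence over background significantly raised, with a chance value under 7% in all four replicate spots of the compound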;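 note: probe protein is his-tagged human p50 processed subunit at 1 µg/ml; raw spot fluorescence signals with no normalization applied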
An asterisk follows results filed as active; i = inactive; . = no result shown; + = active, no number.

SMILES	STAT3 binder	Myc binder	mut p53 SMM	NFkB binder
C[C@@H]1CCCCO[C@@H](CN(C)Cc2ccc(C(=O)O)cc2)[C@@H](C)CN([C@H](C)CO)C(=O)c2cc(NC(=O)Nc3ccc(F)cc3)ccc2O1	i	i	i	i
C/C=C/CC(C)C(O)C1C(=O)NC(CC)C(=O)N(C)CC(=O)N(C)C(CC(C)C)C(=O)NC(C(C)C)C(=O)N(C)C(CC(C)C)C(=O)NC(C)C(=O)NC(C)C(=O)N(C)C(CC(C)C)C(=O)N(C)C(CC(C)C)C(=O)N(C)C(C(C)C)C(=O)N1C (stereo unspecified)	i	.	i	+
C[C@H](CO)N1C[C@H](C)[C@H](CN(C)C(=O)CCC(F)(F)F)OCCCC[C@H](C)Oc2ccc(NS(=O)(=O)c3cn(C)cn3)cc2C1=O	i	i	i	i
C[C@@H]1O[C@@H](O[C@H]2[C@H](O[C@H]3CC[C@@]4(C)C(CC[C@]5(C)C4CC=C4C6CC(C)(C)CC[C@]6(C(=O)O[C@@H]6O[C@H](CO[C@@H]7O[C@H](CO)[C@@H](O[C@@H]8O[C@@H](C)[C@H](O)[C@@H](O)[C@H]8O)[C@H](O)[C@H]7O)[C@@H](O)[C@H](O)[C@H]6O)CC[C@]45C)[C@]3(C)CO)OC[C@H](O)[C@@H]2O)[C@H](O)[C@H](O)[C@H]1O (stereo partly specified)	i	i	i	i
C[C@@H]1CN([C@@H](C)CO)C(=O)c2cc(N(C)C)ccc2O[C@@H](C)CCCCO[C@@H]1CN(C)C(=O)Nc1cccc2ccccc12	i	i	i	i
CC(=O)Cc1ccccc1OCC(=O)O	i	+	i	+
C=CCOC(=O)[C@@H]1[C@H]2C(=O)O[C@H](c3ccccc3)[C@H](c3ccccc3)N2[C@H](c2ccc(OCCOC(=O)[C@@H]3C[C@@H]4C(=O)N[C@@H](CC(C)C)C(=O)N4[C@@H]3c3ccc(O)cc3)cc2)[C@@]12C(=O)Nc1ccc(I)cc12	i	i	i	i
C[C@@H]1O[C@@H](O[C@H]2[C@@H](O)[C@@H](C)O[C@@H](O[C@H]3[C@H](O)[C@@H](O)[C@H](O[C@H]4CC[C@@]5(C)C(CC[C@]6(C)C5C=CC5=C7CC(C)(C)CC[C@]7(CO)CC[C@]56C)[C@]4(C)CO)O[C@@H]3CO)[C@@H]2O[C@@H]2O[C@H](CO)[C@@H](O)[C@H](O)[C@H]2O)[C@H](O)[C@H](O)[C@H]1O (stereo partly specified)	i	+	i	+
C[C@H](CO)N1C[C@H](C)[C@H](CN(C)C(=O)C2CCCCC2)OCCCC[C@H](C)Oc2ccc(NC(=O)Nc3ccccc3)cc2C1=O	i	+	i	i
C[C@H]1CCCCO[C@H](CN(C)Cc2ccc(Cl)c(Cl)c2)[C@@H](C)CN([C@@H](C)CO)C(=O)c2cc(N(C)C)ccc2O1	i	i	i	i
C[C@H](CO)N1C[C@H](C)[C@@H](CN(C)C(=O)Nc2ccccc2)OCCCC[C@H](C)Oc2ccc(NC(=O)Nc3ccccc3)cc2C1=O	i	+	i	+
O=C(O)C1=C[C@H](c2ccc(C(F)(F)F)cc2)C[C@H](OCCCCO)O1	+	i	i	i
C[C@@H]1CN([C@@H](C)CO)C(=O)c2cc(NC(=O)NC3CCCCC3)ccc2O[C@H]1CN(C)C(=O)NC1CCCCC1	i	+	i	i
CC(C)NC(=O)Nc1ccc2c(c1)C(=O)N([C@H](C)CO)C[C@H](C)[C@@H](CN(C)C)OCCCC[C@@H](C)O2	i	i	i	i
C[C@@H]1CN([C@@H](C)CO)C(=O)c2cc(N(C)C)ccc2O[C@@H](C)CCCCO[C@H]1CN(C)C(=O)Nc1cccc2ccccc12	i	+	i	i
COc1ccccc1Cn1c(NCC(C)O)nc2c1c(=O)n(C)c(=O)n2C (stereo unspecified)	i	i	i	i
C[C@H](CO)N1C[C@H](C)[C@H](CN(C)S(=O)(=O)c2cccs2)OCCCC[C@H](C)Oc2ccc(NC(=O)c3ccncc3)cc2C1=O	i	i	i	+
COC(Cc1nc2ccccc2s1)C(=O)O (stereo unspecified)	i	+	i	i
CC(C)NC(=O)N(C)C[C@@H]1OCCCC[C@@H](C)Oc2ccc(NC(=O)Nc3ccc(C(F)(F)F)cc3)cc2C(=O)N([C@@H](C)CO)C[C@H]1C	i	i	i	i
CCN(CC(=O)Nc1cc(C(F)(F)F)ccc1Cl)S(=O)(=O)c1ccc(Cl)cc1	i	i	i	i
C#C[C@]1(O)CC[C@H]2[C@@H]3CCC4=Cc5oncc5C[C@]4(C)[C@H]3CC[C@@]21C	i	+	.	i
CC(C)NC(=O)N(C)C[C@H]1OCCCC[C@H](C)Oc2ccc(NC(=O)c3ccncc3)cc2C(=O)N([C@@H](C)CO)C[C@@H]1C	i	+	i	+
CC1OC(OCC2OC(OCC3(C)C(O)CCC4(C)C3CCC3(C)C4CCC4C5=CC(C)(C)CCC5(C(=O)O)CCC43C)C(O)C(O)C2O)C(O)C(O)C1O (stereo unspecified)	i	+	i	+
COc1ccc(C(=O)Nc2ccccc2C(=O)NC(C(=O)O)C(C)C)cc1 (stereo unspecified)	i	+	i	i
COc1ccc(NC(=O)N(C)C[C@@H]2Oc3ncc(-c4cccc(C(F)(F)F)c4)cc3C(=O)N([C@H](C)CO)C[C@@H]2C)cc1	i	i	i	i
SMILES	STAT3 binder	Myc binder	mut p53 SMM	NFkB binder
COc1cc(S(=O)(=O)n2nnc3ccccc32)c(OC)cc1Cl	i	+	i	i
COc1ccc(S(=O)(=O)Nc2ccc3c(c2)C(=O)N([C@@H](C)CO)C[C@H](C)[C@@H](CN(C)S(=O)(=O)c2cccs2)O3)cc1	i	i	i	i
COc1ccccc1C1C(C(=O)c2ccco2)C(=O)C(=O)N1c1cc(C)on1 (stereo unspecified)	i	i	i	i
O=C(Nc1ccccc1)N[C@H](Cc1ccccc1)Cn1cc(CN2C(=O)COC[C@H]2c2ccccc2)nn1	i	i	+	i
C[C@H](CO)N1C[C@H](C)[C@H](CN(C)C(=O)C2CCCCC2)OCCCC[C@H](C)Oc2ccc(NS(=O)(=O)c3ccccc3)cc2C1=O	+	i	i	i
C[C@@H]1CCCCO[C@@H](CN(C)C(=O)c2ccccc2)[C@@H](C)CN([C@H](C)CO)C(=O)c2cc(NC(=O)Nc3cccc4ccccc34)ccc2O1	i	+	+	+
COc1cc(OC)c(OC)cc1CN1CCN(Cc2ccccn2)CC1	i	+	i	i
C[C@H](CO)N1C[C@H](C)[C@@H](CN(C)CC2CC2)OCCCC[C@H](C)Oc2ccc(NC(=O)Nc3cccc4ccccc34)cc2C1=O	i	i	i	+
CC(C)OC(=O)c1cn(Cc2c(F)cccc2F)c2sc(-c3ccc(NC(=O)C(C)C)cc3)c(CN(C)Cc3ccccc3)c2c1=O	i	+	i	+
C[C@@H]1CN([C@@H](C)CO)C(=O)c2cccc(NC(=O)c3cnccn3)c2O[C@H]1CN(C)C(=O)Nc1ccccc1	i	+	i	+
C=C(C(=O)O[C@H]1C/C=C(/C)C[C@H](O)[C@H]2[C@H](C)C(=O)O[C@@H]2/C=C\1C)[C@@H]1CCC(=C)[C@@H]2C[C@H](O[C@@H]3O[C@H](CO)[C@@H](O)[C@H](O)[C@H]3O)C(=C)[C@@H]2C1	i	i	i	i
C[C@@H]1CN([C@H](C)CO)C(=O)c2cccc(NS(C)(=O)=O)c2O[C@@H]1CN(C)C(=O)Nc1ccc(C(F)(F)F)cc1	i	i	i	i
CNC[C@H]1Oc2ccc(NS(=O)(=O)c3c(C)noc3C)cc2C(=O)N([C@H](C)CO)C[C@@H]1C	i	i	i	i
Clc1ccc(CSc2nnc(-c3ccco3)n2Cc2ccco2)c(Cl)c1	i	i	+	i
COC(=O)c1c(NC(=O)CSc2nnc3ccccn23)sc(C)c1C	i	i	i	i
C[C@@H]1CCCCO[C@@H](CN(C)C(=O)C2CCCCC2)[C@@H](C)CN([C@H](C)CO)C(=O)c2cc(NS(=O)(=O)c3cccs3)ccc2O1	i	+	i	+
C[C@@H]1CCCCO[C@H](CN(C)C(=O)CCCN(C)C)[C@H](C)CN([C@@H](C)CO)C(=O)c2cc(N(C)C)ccc2O1	i	i	i	i
C[C@@H]1CCCCO[C@H](CN(C)C(=O)C2CCCCC2)[C@H](C)CN([C@@H](C)CO)C(=O)c2cc(NS(=O)(=O)c3cccs3)ccc2O1	+	i	i	i
C[C@@H]1CCCCO[C@@H](CN(C)C)[C@H](C)CN([C@@H](C)CO)C(=O)c2cc(NC(=O)Nc3ccc(C(F)(F)F)cc3)ccc2O1	i	i	i	i
